Reference: PubChem BioAssay (NCI)
Compounds without any hit were thinned out: in the full panel of roughly 79,000, 15% have a hit. Values without a mark were called inactive. Active and inactive are the calls of the source. Rule as the data show it: active = growth inhibition above about 70%; inactive = the rest.

Experiments:
[1] = NCI Yeast Anticancer Drug Screen. Data for the rad50 strain (AID 155);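 also: 0% = growth of vehicle-only cultures of the same strain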; conditions: S. cerevisiae rad50 strain growth inhibition, hits give high values
Method in brief: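 Compounds were tested on a yeast strain with an engineered DNA damage repair alteration; the reported value is growth inhibition normalised to vehicle treatment.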

[2] = NCI Yeast Anticancer Drug Screen. Data for the mec2-1 strain (AID 157); conditions: S. cerevisiae mec2-1 strain, hits give high values
Method in brief: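 Mutant yeast (mec2-1) grown with compound; growth inhibition relative to vehicle control reported.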

[3] = NCI Yeast Anticancer Drug Screen. Data for the sgs1 mgt1 strain (AID 161);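 also: 0% = growth of cultures given vehicle only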; conditions: S. cerevisiae sgs1 mgt1 strain, hits give high values
Method in brief: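 Growth of a repair-deficient yeast mutant was monitored after compound treatment and expressed as inhibition relative to vehicle-treated cultures.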

[4] = NCI Yeast Anticancer Drug Screen. Data for the cln2 rad14 strain (AID 165);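 also: 0% = growth equal to vehicle treated cultures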; conditions: S. cerevisiae cln2 rad14 strain, hits give high values
Method in brief: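 Readout is yeast growth inhibition versus vehicle-treated controls, using a strain with cln2 and rad14 alterations exposed to compound.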

[5] = NCI Yeast Anticancer Drug Screen. Data for the bub3 strain (AID 167); conditions: S. cerevisiae bub3 mutant strain, hits give high values
Method in brief: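 Growth of a checkpoint-deficient yeast mutant is measured after compound exposure. Values represent inhibition relative to vehicle.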

[6] = NCI Yeast Anticancer Drug Screen. Data for the mlh1 rad18 strain (AID 175); conditions: S. cerevisiae mlh1 rad18 strain growth inhibition, hits give high values
Method in brief: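 Genetically defined yeast (DNA repair-deficient) exposed to compounds; growth inhibition determined relative to vehicle.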

[7] = at 5.0 µM (retest, dose inferred, filed as 0.5)
[8] = at 50.0 µM (retest, dose inferred, filed as 5.0)

Compound	growth inhibition [1, 7]	growth inhibition [1, 8]	growth inhibition ([1]; at 50.0 µM)	growth inhibition [2, 7]	growth inhibition [2, 8]	growth inhibition ([2]; at 50.0 µM)	growth inhibition [3, 7]	growth inhibition [3, 8]	growth inhibition ([3]; at 50.0 µM)	growth inhibition [4, 7]	growth inhibition [4, 8]	growth inhibition ([4]; at 50.0 µM)	growth inhibition [5, 7]	growth inhibition [5, 8]	growth inhibition ([5]; at 50.0 µM)	growth inhibition [6, 7]	growth inhibition [6, 8]	growth inhibition ([6]; at 50.0 µM)
COc1ccccc1NC(=O)C1=C(C)NC(C)=C(C(=O)Nc2ccccc2OC)C1c1ccc(C2C(C(=O)Nc3ccccc3OC)=C(C)NC(C)=C2C(=O)Nc2ccccc2OC)cc1	50%	86% (active)	75.8% (active)	31%	94% (active)	81.2% (active)	37%	92% (active)	77.5% (active)	38%	77% (active)	44.2%	40%	95% (active)	85.2% (active)	41%	95% (active)	47.9%
O=C(c1ccccc1)c1ccc(O)cc1O	-5%	49%	85% (active)	-10%	24%	84.5% (active)	-5%	15%	88.5% (active)	-4%	2%	26.4%	-26%	-17%	58.9%	-9%	12%	72.1% (active)
COc1cc([C@@H]2c3cc4c(cc3[C@@H](OC3OC5CO[C@@H](c6cccs6)OC5C(O)C3O)[C@H]3COC(=O)[C@H]23)OCO4)cc(OC)c1O (some centres not stated)	74% (active)	96% (active)	86.6% (active)	5%	92% (active)	74.8% (active)	6%	77% (active)	63.7%	-3%	79% (active)	47.6%	-2%	74% (active)	49.8%	5%	86% (active)	64.7%
CCc1cccc(C(C)(C)C)c1NC(=S)/N=C/C(C(=O)c1ccccc1)=C(\O)c1ccccc1	-4%	70% (active)	77.2% (active)	-11%	66%	55.3%	-10%	43%	68.9%	-13%	45%	48.1%	-12%	48%	80.3% (active)	-4%	65%	75.6% (active)
O=c1ccn(C2OC(COC(c3ccccc3)(c3ccccc3)c3ccccc3)C(O)C2O)c(=O)[nH]1 (configuration not stated)	34%	98% (active)	90.8% (active)	27%	99% (active)	92.9% (active)	25%	99% (active)	93.3% (active)	30%	98% (active)	92.4% (active)	38%	98% (active)	91.8% (active)	31%	98% (active)	90.3% (active)
CCN(CC)c1ccc(Cl)c2c1C(O)(C(C)C)C2(C)C (configuration not stated)	-20%	96% (active)	88.2% (active)	9%	97% (active)	92.4% (active)	1%	97% (active)	89.7% (active)	24%	98% (active)	89.3% (active)	14%	98% (active)	89.8% (active)	17%	98% (active)	87.5% (active)
CC(C)c1ccc(C2C3=C(N=C4SCC(=O)N42)C(=O)c2ccccc23)cc1 (configuration not stated)	7%	-6%	86.7% (active)	-20%	3%	68.2%	-6%	5%	89.2% (active)	-31%	8%	83% (active)	-41%	41%	80.3% (active)	-39%	2%	42.2%
C[N+]1(C)CCN(CCCN2c3ccccc3Sc3ccccc32)CC1	0%	54%	42.1%	8%	22%	14.3%	-222%	66%	66.9%	4%	15%	25.7%	5%	26%	10.9%	-5%	76% (active)	56.9%
Cc1cc(C)c(N2C(=O)C=CC2=O)c(C)c1	98% (active)	98% (active)	99.7% (active)	99% (active)	99% (active)	99.7% (active)	99% (active)	98% (active)	99.3% (active)	99% (active)	98% (active)	99.2% (active)	99% (active)	98% (active)	99.5% (active)	98% (active)	98% (active)	99.3% (active)
COc1cc(/C=C2/N=C(c3ccccc3)N(C3=NNC4(C(=O)N3)c3ccccc3-c3ccccc34)NC2=O)ccc1O	4%	3%	36.5%	-1%	7%	-5.05%	6%	14%	7.55%	3%	1%	-46.6%	-2%	-7%	27.4%	-17%	11%	20.5%
N#C/C(=C1C=C/C(=N/O)C=C/1Cl)c1ccccc1	-3%	-7%	21.7%	-7%	4%	24.3%	4%	36%	51.9%	-15%	6%	69.5%	5%	18%	28.1%	-11%	10%	26.4%
O=S(=O)(Sc1ccccc1)c1ccccc1	13%	98% (active)	79% (active)	11%	99% (active)	99.1% (active)	16%	99% (active)	99.3% (active)	5%	99% (active)	97% (active)	16%	99% (active)	97.3% (active)	20%	99% (active)	99% (active)
CCOC(=O)/C=C(/Cl)C(=O)OCC	12%	98% (active)	98.5% (active)	5%	99% (active)	99.4% (active)	7%	98% (active)	99.5% (active)	1%	99% (active)	99% (active)	18%	99% (active)	99.2% (active)	6%	99% (active)	99.1% (active)
CCC1(O)c2ccccc2C(O)(CC)c2ccccc21 (configuration not stated)	11%	28%	74% (active)	3%	40%	89.6% (active)	5%	53%	23.4%	3%	21%	96.5% (active)	7%	54%	97% (active)	14%	68%	97.7% (active)
COc1cccc(C2c3cc4c(cc3OC(N3CCOCC3)C2C)OCO4)c1 (configuration not stated)	25%	16%	-11.8%	14%	6%	-9.25%	9%	7%	3.2%	11%	6%	8.45%	26%	13%	0.2%	20%	13%	-3.05%
NC(Cc1nn[nH]n1)C(=O)O (configuration not stated)	3%	-15%	-13.2%	-6%	-10%	-5.95%	-16%	-15%	-42.8%	-11%	-6%	22.4%	10%	-13%	0.95%	-18%	-6%	-23%
O=c1c2cc3c(cc2c2cccc4c2n1CCC4)OCO3	-1%	44%	71.2% (active)	0%	12%	23.4%	-4%	13%	25.4%	-3%	6%	42.4%	2%	31%	20.4%	-2%	15%	53.7%
CCC(CO)Nc1nc2cc(Cl)ccc2c2ccc(Cl)cc12 (configuration not stated)	19%	98% (active)	93.6% (active)	2%	99% (active)	94.8% (active)	24%	97% (active)	95.6% (active)	-4%	97% (active)	89.8% (active)	11%	97% (active)	95.5% (active)	20%	96% (active)	94% (active)
CC1=CC(=O)[C@@H](O)[C@]2(C)[C@H]3[C@@]4(O)OC[C@]35[C@H]([C@@H](C)[C@H]4O)[C@@H](OC(=O)C(C)(C)CO)C(=O)O[C@@H]5C[C@@H]12	10%	44%	90.7% (active)	15%	45%	90.8% (active)	6%	40%	88.3% (active)	17%	51%	90.5% (active)	6%	39%	92.2% (active)	6%	51%	-7.05%
